Screening results from PubChem BioAssay.
pCIP destab: p/CIP protein destabilization; 290,000 compounds, 0.01% hits; decrease of EGFP signal, % at 10 µM; AID 1984; F442A p/CIP-EGFP cells, EGFP fluorescence, 16 h;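 active = EGFP signal decrease of at least 30% at 10 µM or well 3 SD below plate mean, unless failing retest; inactive = the rest, including hits failing retest or dose response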
14-3-3 Bad PPI: disrupts binding of bovine 14-3-3 zeta to phospho-Bad peptide; P63103; inhibition, % at 21.7 µM; 220,000 compounds, 0.71% hits; AID 781; TR-FRET 14-3-3zeta/Dy647-pBad peptide displacement, 1 h;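 active = inhibition above about 70%, limit read from the data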;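 also: 0% = full 14-3-3 plus peptide FRET controls and 100% = background without 14-3-3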
MsrA inh: inhibits bovine methionine sulfoxide reductase A; purified bovine MsrA, absorbance read-out; inhibition, % at 15.5 µM; 360,000 compounds, 0.75% hits; AID 651718; in the data active = inhibition above about 4.5%;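 also: 0% = vehicle wells with enzyme and 100% = reference inhibitor wells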
bovine MsrA act: activators of bovine methionine sulfoxide reductase A | purified bovine MsrA, absorbance read-out | activation, % at 10.6 µM | 360,000 compounds, 0.3% hits | AID 602163; in the data active = activation above about 7.5%;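 also: 0% = vehicle and 100% = reference activator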
* marks the source's active call; other numbers are inactive results; · = no result given; + = active, no number; [ ] = remark or other dose. Rows were chosen to be rich in hits. Some 1.4% of all compounds tested hit in one or more screens of this group.

SMILES	pCIP destab	14-3-3 Bad PPI	MsrA inh	bovine MsrA act
CSc1ncccc1C(=O)OCC(=O)NCCCc1ccccc1	·	·	0	-2
N#CC1=C(N)Oc2cc(O)ccc2C1c1cccnc1 (stereo not drawn)	0	-8	0	-3
N#Cc1ccc(OCC(=O)OCC(=O)N2CCc3ccccc32)cc1	·	·	1	-7
CC(=O)c1cccc(NC(=O)c2ccc([N+](=O)[O-])o2)c1	·	·	1	4
COCCN(C(=O)Cc1cccs1)c1nnc(-c2ccncc2)s1	-10	82*	0	-10
Cc1[nH]nc2c1C(c1ccccc1)N(c1ccccc1)C2=O (stereo not drawn)	·	·	0	·
Cc1cc(N/N=C/c2ccco2)c2ccccc2n1	-6	-9	1	-3
CCc1nc(Nc2ccc3c(c2)OCCO3)c2oc3ccccc3c2n1	5	86*	1	-13
Cc1ccccc1C(=O)N[C@H](C(=O)N1CCC[C@H]1C(=O)NCCc1ccccc1Cl)C1CCCCC1	·	·	0	·
COCC(=O)/C=C1\Sc2ccccc2N1C	-6	2	5.1*	-5
O=C(COC(=O)c1ccccc1NC(=O)C1CC1)c1ccc2c(c1)OCCO2	-9	71*	-1	·
Cc1cc(N2CCOCC2)nc2cc(O)ccc12	-6	80*	1	-4
FC(F)(F)c1ccc(/C=N/N2CCN(Cc3cccc4ccccc34)CC2)cc1	19	-18	0	-12
COc1cccc(C(C)NC(=O)Cc2cccs2)c1 (stereo not drawn)	-1	·	0	-1
CCc1nc(NCc2ccco2)c2oc3ccccc3c2n1	-1	81*	0	3
Cc1cccc(NC(=O)CSc2nc3ccccc3c(=O)n2C)c1	-22	·	-1	-2
COc1ccccc1OCCn1nnc2ccccc21	-5	·	-1	-2
COCCn1nnnc1C(C(C)C)N1CCN(C(=O)c2ccco2)CC1 (stereo not drawn)	-3	-10	0	-2
O=C(c1ccco1)N1CCN(C(c2ccc(Cl)cc2)c2nnnn2CC2CCCO2)CC1 (stereo not drawn)	-6	81*	0	-3
Cc1cccc(NS(=O)(=O)c2csc(C(N)=O)c2)c1C	-7	·	-2	-4
COc1ccccc1C(=O)N/N=C/c1ccc2c(c1)OCO2	1	·	5	-5
CN(C(=O)[C@H]1O[C@@H](n2cnc3c(=O)[nH]c(N)nc32)[C@H](O)[C@@H]1O)C1CCCCC1	·	·	0	·
CC(C)(C)C(=O)NCCCc1nc2ccccc2n1CCCOc1ccc(Cl)cc1	-6	-5	0	10*
O=C(c1ccccc1F)N1CCN(CC2CC3C=CC2C3)CC1 (stereo not drawn)	-5	81*	0	1
Nc1[nH]c(C(=O)c2ccccc2)c(-c2ccc3ccccc3c2)c1C(=O)NCc1ccc(-c2ccccc2)cc1	·	·	0	·
SMILES	pCIP destab	14-3-3 Bad PPI	MsrA inh	bovine MsrA act
Nc1cc(Oc2cccnc2)cc([N+](=O)[O-])c1	16	89*	0	-2
N#C/C(=C\c1ccco1)C(=O)NCC1CCCO1 (stereo not drawn)	2	-20	7.0*	-6
COc1ccc(NC(=O)CCNC(=O)c2ccco2)cc1Cl	4	·	2	-1
Cc1ccccc1CN1C(=O)c2ccccc2Sc2ccc(C(=O)NCCN3CCOCC3)cc21	-12	·	-1	-2
COc1ccccc1CNc1nc(-c2cc(C)n(C)c2C)cs1	-4	96*	·	-5
O=C(CN1CCN(C(c2ccccc2)c2ccccc2)CC1)N1CCOCC1	-8	73*	0	-2
CN1C(=O)C(O)(CC(=O)/C=C/c2ccco2)c2cc(Br)ccc21 (stereo not drawn)	-12	83*	4	-15
CCn1c(SCC(=O)Nc2ccc(-c3nc4ccc(C)cc4s3)cc2)nnc1-c1ccccc1	-3	91*[fluorescence artefact?]	·	·
COn1c(C)c(C)c2c3nonc3ccc21	-12	95*	1	-1
O=C(CN1CCOCC1)n1c2ccccc2c2ccccc21	7	75*	0	-8
O=C(COC(=O)c1ccc(Cl)cc1O)NCCN1C(=O)CSC1=O	-11	97*	3	-9
CCOC(=O)c1c(CN2CCN(C)CC2)oc2ccc(OC)cc12	8	79*	1	-14
Cc1cccc(Oc2ncnc3onc(C)c23)c1C	-2	85*[fluorescence artefact?]	0	-8
CCOc1ccccc1N1CCN(Cc2ccco2)CC1	-31	8	1	-1
Cc1ccccc1NC(=O)N(C)[C@H]1C[C@H]2c3[nH]c4c(-c5ccc6c(c5)OCO6)cccc4c3CCN2C(=O)[C@H]1[C@H](C)O	·	·	0	·
CCN(CC)c1cc(C)c(C#N)c2nc3ccccc3n12	-14	4	2	-2
CCOc1ccc(S(=O)(=O)n2nnc3ccccc32)cc1C(C)C	-6	71*	·	·
COc1cc(/C=N/Nc2ccc(C(=O)O)cc2)cc(OC)c1OC	6	-3	3	-2
CCN(CC(=O)Nc1ccccc1C(F)(F)F)C(=O)/C=C/c1ccc(Cl)c([N+](=O)[O-])c1	·	·	-1	-3
C=CCc1cccc2cc(C(=O)Nc3ccccc3C(=O)O)c(=O)oc12	-6	3	4.9*	-3
O=C(OCC(=O)N1CCCC1=O)C1CCN(S(=O)(=O)c2c(Cl)cccc2Cl)CC1	-4	·	-1	-7
Cc1cc(C)c(S(=O)(=O)N2CCCCC2)c(C)c1N(C)S(=O)(=O)c1ccccc1	-8	-1	0	9.7*
Cc1ccc(NC(=O)Cn2cccc2)cc1Cl	7	+	·	7
Cc1ccc(SC(C)C(=O)Nc2cccc(N(C)S(C)(=O)=O)c2)cc1 (stereo not drawn)	-13	75*	2	-3
CN(C)c1ccc(/C=N/NC(=O)c2ccc(CN3CCOCC3)cc2)cc1Br	2	13	2	-14
SMILES	pCIP destab	14-3-3 Bad PPI	MsrA inh	bovine MsrA act
COc1cc(/C=C2\SC(=O)N(Cc3ccc(Cl)cc3)C2=O)cc([N+](=O)[O-])c1O	-1	96*	-1	-4
O=C(N[C@H](Cc1ccccc1)C(=O)NCCCN1CCCC1=O)[C@H]1O[C@@H](n2ccc(=O)[nH]c2=O)[C@H](O)[C@@H]1O	·	·	0	·
CCCCNC(=S)N/N=C/c1ccc(C)s1	-7	0	4.7*	-2
CC(=O)CSc1ccc(-c2nc3cc(C)c(C)cc3[nH]2)cn1	-7	30	4.7*	-3
COc1cccc(OC)c1C(=O)N1CCN(Cc2ccccc2C(F)(F)F)CC1	-1	84*	1	-2
CCc1nc2c(c(=O)[nH]1)C1(CCCC1)Cc1ccccc1-2	10	3	0	-2
NS(=O)(=O)c1ccc(NCc2ccccc2OCc2ccccc2F)cc1	-7	82*	0	-3
O=C1NC(=Nc2ccc(Cl)cc2)/C(=C/c2ccco2)S1	-1	81*[fluorescence artefact?]	2	-3
CC(C)(C)OC(=O)N1CCC(CNC(=O)Nc2ccccc2)CC1	2	-3	-1	-8
